# Source: PubChem BioAssay
# Autophagy mod = autophagy modulators in MEF cells, primary screen, imaging, high-content, MEF GFP-LC3; MEF GFP-LC3 puncta imaging; test concentration mostly 10 µM; calls only at 10 µM (by protocol); hit rate 0.98% among 190,000; AID 463193, 2010;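 active means percentage of spot-positive cells more than 3 SD above its plate mean, without a fluorescence outlier flag or 80% toxicity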;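 further: spot-positive cell cutoff set from DMSO-treated cells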
# Ins promoter up = insulin promoter activators in MIN6 cells, imaging, high-content screening, mouse beta cells. MIN6 insulin promoter-GFP reporter; stronger effect = higher value. hit rate 0.3% among 190,000. z-score at 5 µM;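 active means z-score above 3 at 5 µM with at least 500 cells counted in the well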
# WT yeast gro inh = growth inhibition of WT strain, primary screen, mitochondrial fusion inhibitor project, WT and mutant strains, chemical genetic | mitochondrial fusion phenotypic screen | inhibition, % at 10 µM | hit rate 2.1% among 190,000; in the data active means inhibition above about 58%; tested in S. cerevisiae
# INS promoter inh = inhibitors of insulin promoter-driven GFP, primary screen, imaging, TRM-6 cells (human fetal islet line), eGFP reporter, cell count; reporter expression induced with tamoxifen; inhibition, % at 2 µM; hit rate 0.9% among 130,000; AID 1273, 2008;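 active means inhibition above the mean plus 3 SD, with well images judged a real hit on visual review, cut at about 60% in these data, passing the limit was not always enough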
# Lmaj promast = Leishmania major promastigote growth inhibition, primary screen; Leishmania major promastigotes, resazurin fluorescence viability; inhibition, % at 10 µM; hit rate 9% among 200,000; in the data active means inhibition above about 50%;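 further: promastigotes grown with compound for 44 hours at 28 °C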
# * = called active by the depositor; i = inactive; ? = inconclusive; / = no result given; + = active, no number. Most compounds without a hit are left out; they make up all but 11% or so of the library.
SMILES,Autophagy mod,Ins promoter up,WT yeast gro inh,INS promoter inh,Lmaj promast
O=C(Nc1ccc(NC(=O)C2CCCCC2)nc1)c1ccco1,i,0.27,10.0,29.7,86.4*
O=S(=O)(N1CCCCC1)N1CCN(c2cc(Cl)ccc2Cl)CC1,i,-0.26,73.6*,/,-0.5
Cc1ccc(N2C(=O)C3C4C=CC(CNC(=S)Nc5cccc(Cl)c5)(O4)C3C2=O)cc1 (centres undefined),i,-0.4,6.4,34.6,79.1*
CC1CCCN(CC(=O)Nc2ccc(S(=O)(=O)NC3CCCCC3)cc2)C1 (centres undefined),i,-1.33,98.5*,/,31.6
COC(=O)CN1C(=S)N(Cc2ccccc2)C(=O)C1CC(=O)Nc1ccc(Br)cc1 (centres undefined),i,-0.24,18.2,46.1,88.3*
O=C(c1c[nH]c(C(=O)N2CCN(c3ccccc3F)CC2)c1)c1cccc(Cl)c1Cl,i,0.88,54.4,/,7.0
CCOc1ccc(S(=O)(=O)N2CCCC2)cc1,i,/,-0.3,9.9,-3.2
Cc1ccc(Nc2c(-c3ccc(N4CCOCC4)cc3)nc3ncccn23)cc1,+,0.75,11.4,36.6,4.6
COC(=O)c1ccc(N2CCCCC2)c(NS(=O)(=O)c2ccc(C)cc2)c1,i,-0.89,52.5,19.2,96.7*
CCOC(=O)C1=C(C)OC(N)=C(C#N)C1c1cc2ccccc2nc1N1CCCCC1 (centres undefined),i,/,10.3,61.3,86.2*
Cc1ccc(Cn2ccc(NC(=O)c3cc(-c4ccc(F)cc4)on3)n2)cc1,i,0.71,-3.3,/,39.9
CC(C)(C)C(=O)Nc1ccc(C(=O)N/N=C/c2ccccc2OC(=O)c2ccccc2)cc1,i,-0.72,9.3,0.0,49.7
Cn1c(N)c(C(=O)c2ccccc2)c(=O)n(C)c1=O,i,-0.59,23.7,33.3,4.6
CN(C)CC(=O)c1ccc(-c2ccccc2)cc1,i,0.46,-6.7,/,86.3*
Cn1c(C(=O)N2CCC(C(=O)N3CCN(Cc4ccc5c(c4)OCO5)CC3)CC2)cc2sccc21,i,4.67*,4.5,50.0,8.0
O=C(COc1ccc(Cl)cc1[N+](=O)[O-])N/N=C/c1cccs1,i,0.7,5.9,/,1.7
N#Cc1sc2nc3c(cc2c1N)CCCC3,i,0.18,-5.9,?,4.0
CC12CC3CC(C)(C1)CC(NCc1ccncc1)(C3)C2,i,-0.39,-14.2,38.9,82.5*
FC(F)(F)c1nc(-c2cccs2)ncc1-c1nnnn1-c1ccc(Cl)cc1,i,?,76.6*,-3.3,1.6
O=C(CCCN1C(=O)/C(=C/c2ccccc2Cl)SC1=S)NNC(=O)c1ccncc1,/,-0.03,/,/,/
C/C(N)=C(/C#N)C(=O)CSc1nnc(Nc2cccc(C)c2)s1,i,-0.18,-15.4,-30.6,76.3*
O=C(NN1C(=O)c2ccccc2NC1c1ccc([N+](=O)[O-])o1)c1ccc(Br)cc1 (centres undefined),i,/,-1.4,-35.7,95.5*
CN(C)c1ccc(/C=C/C(=O)c2cccc(Br)c2)cc1,+,2.89,-18.3,/,7.0
C=CCn1c(=N)n(CC(=O)OC)c2ccccc21,i,0.03,-6.3,-39.4,-2.7
CC(C)(C)c1ccc(C2(C)NC(=O)N(CC(=O)NCc3cccs3)C2=O)cc1 (centres undefined),i,0.33,-0.9,11.1,68.9*
SMILES,Autophagy mod,Ins promoter up,WT yeast gro inh,INS promoter inh,Lmaj promast
O=C(N/N=C/c1nn(-c2ccccc2)cc1-c1ccc(Cl)cc1)c1ccncc1,i,0.33,47.4,/,60.2*
CCCN1C2CCCC1CC(NC(=S)Nc1cccc(C)c1C)C2 (centres undefined),/,-0.62,/,/,/
COc1nccc(-c2ccc(F)cc2)c1C#N,i,-0.12,-1.4,-37.5,-1.9
CCN1CCN(CCCN(Cc2ccco2)C(=S)Nc2ccc(Cl)cc2)CC1,i,-0.91,2.6,/,15.4
CN1CC2=Cc3ccccc3OC23Oc2ccccc2C=C3C1,i,/,-5.0,57.6,12.0
Cc1c(Cl)cccc1N(Cc1ccc(C(=O)O)cc1)S(=O)(=O)c1ccccc1,i,-0.41,-18.7,35.3,6.3
Cc1ccc(C(C)NC(=O)/C(C#N)=C\c2c(C)[nH]c3ccccc23)cc1 (centres undefined),i,/,87.8*,4.2,0.2
O=C(Nc1nnc(C2CC2)s1)C1Cc2ccccc2CN1S(=O)(=O)c1ccccc1F (centres undefined),i,-0.61,-17.7,-18.9,100.0*
COc1ccc(CN2CCCC(CNC(=O)c3ccc(F)cc3)C2)c(F)c1 (centres undefined),i,/,-0.4,-26.1,88.7*
COCCn1c(-c2ccccc2)nc2ccccc21,i,0.02,8.8,27.8,7.6
